Data on 12 sequences can be found in paper PMC5700166.

What all share (assay): protein-binding microarray (PBM); PBM: ~300 nM protein, 6 mM HEPES pH 7.8, 80 mM KCl, 0.5 mM EDTA, 0.5 mM EGTA, 6% glycerol, 35 ng/ul poly-dIdC, 1% milk, 1 h, room temperature; Ap Aiptasia and Nv Nematostella (sea anemones) / Co Capsaspora / Aq Amphimedon (sponge) / Dm Drosophila / Hu human; RHD is the Rel homology domain; high values mean tight binding
Details in all cases: dsDNA, one strand shown

For experiment [1], the target named is T1, GST-Ap-NF-kB RHD (Exaiptasia pallida (Aiptasia), UniProt A0A913YAJ5 2-422).
T1 sequence: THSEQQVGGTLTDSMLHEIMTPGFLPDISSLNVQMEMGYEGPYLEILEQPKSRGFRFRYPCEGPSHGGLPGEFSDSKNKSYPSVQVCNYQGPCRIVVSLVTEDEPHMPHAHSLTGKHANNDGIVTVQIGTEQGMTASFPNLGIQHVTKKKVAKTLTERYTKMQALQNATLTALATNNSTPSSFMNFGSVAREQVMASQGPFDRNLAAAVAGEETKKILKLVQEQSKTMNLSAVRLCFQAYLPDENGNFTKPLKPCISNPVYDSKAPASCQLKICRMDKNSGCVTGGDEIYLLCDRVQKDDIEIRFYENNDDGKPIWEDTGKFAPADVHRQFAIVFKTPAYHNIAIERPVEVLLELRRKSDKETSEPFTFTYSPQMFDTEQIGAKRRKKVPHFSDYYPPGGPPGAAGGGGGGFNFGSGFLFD

The target in experiment [2] is T2, GST-Nv-NF-kB (Cys allele) (Nematostella vectensis, UniProt E5G601 2-411).
T2 sequence: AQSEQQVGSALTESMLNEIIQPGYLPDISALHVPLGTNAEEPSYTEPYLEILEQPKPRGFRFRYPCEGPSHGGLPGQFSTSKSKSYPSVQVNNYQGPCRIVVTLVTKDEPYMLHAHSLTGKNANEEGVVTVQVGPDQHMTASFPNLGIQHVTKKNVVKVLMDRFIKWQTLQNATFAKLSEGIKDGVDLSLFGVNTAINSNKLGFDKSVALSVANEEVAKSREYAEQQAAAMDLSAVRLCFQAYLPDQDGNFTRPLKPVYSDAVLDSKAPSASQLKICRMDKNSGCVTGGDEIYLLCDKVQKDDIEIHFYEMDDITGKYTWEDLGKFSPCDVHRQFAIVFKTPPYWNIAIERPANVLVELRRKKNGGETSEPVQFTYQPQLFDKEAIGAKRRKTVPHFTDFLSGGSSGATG

The target in experiment [3] is T3, GST-Co-NF-kB (Capsaspora owczarzaki, UniProt F1ARL5 200-546).
T3 sequence: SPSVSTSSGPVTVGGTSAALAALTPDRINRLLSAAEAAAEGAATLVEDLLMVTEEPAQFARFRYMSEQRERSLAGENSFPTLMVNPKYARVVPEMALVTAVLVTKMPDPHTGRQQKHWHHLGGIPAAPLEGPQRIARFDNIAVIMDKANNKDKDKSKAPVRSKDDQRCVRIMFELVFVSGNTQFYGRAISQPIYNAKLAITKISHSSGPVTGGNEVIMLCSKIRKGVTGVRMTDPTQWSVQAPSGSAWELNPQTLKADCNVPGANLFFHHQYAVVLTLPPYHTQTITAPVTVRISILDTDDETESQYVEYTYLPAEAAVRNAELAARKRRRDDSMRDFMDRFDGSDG

Experiment [4] concerns the target T4, GST-Dm-Relish (Drosophila melanogaster, UniProt Q94527 99-473).
T4 sequence: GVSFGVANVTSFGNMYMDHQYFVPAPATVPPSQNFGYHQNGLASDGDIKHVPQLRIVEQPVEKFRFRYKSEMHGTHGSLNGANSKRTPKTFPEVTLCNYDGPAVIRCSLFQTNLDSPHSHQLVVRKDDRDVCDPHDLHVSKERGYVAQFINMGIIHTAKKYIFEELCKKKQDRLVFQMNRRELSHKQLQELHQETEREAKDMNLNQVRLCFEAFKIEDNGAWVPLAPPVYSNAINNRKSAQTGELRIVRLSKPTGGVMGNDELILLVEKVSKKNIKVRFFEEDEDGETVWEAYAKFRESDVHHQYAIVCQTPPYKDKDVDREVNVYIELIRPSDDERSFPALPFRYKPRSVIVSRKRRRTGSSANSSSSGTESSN

The target in experiment [5] is T5, GST-Aq-NF-kB (Amphimedon queenslandica, UniProt A9Y5G7 2-389).
T5 sequence: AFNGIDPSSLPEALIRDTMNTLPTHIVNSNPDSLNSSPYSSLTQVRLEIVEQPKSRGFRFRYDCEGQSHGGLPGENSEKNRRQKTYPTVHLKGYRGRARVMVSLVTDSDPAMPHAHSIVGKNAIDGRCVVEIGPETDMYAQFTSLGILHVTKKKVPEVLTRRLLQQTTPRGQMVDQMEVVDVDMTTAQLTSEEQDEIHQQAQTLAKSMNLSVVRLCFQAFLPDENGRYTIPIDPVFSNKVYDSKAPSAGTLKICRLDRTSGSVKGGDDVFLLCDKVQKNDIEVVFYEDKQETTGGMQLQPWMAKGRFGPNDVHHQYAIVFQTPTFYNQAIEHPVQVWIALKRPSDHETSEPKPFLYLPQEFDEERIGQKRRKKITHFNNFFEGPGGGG

Experiment [6] addresses GST-Hu-p50 (Homo sapiens, UniProt P19838 7-356).

GST-Hu-p50, sequence (P19838 7-356): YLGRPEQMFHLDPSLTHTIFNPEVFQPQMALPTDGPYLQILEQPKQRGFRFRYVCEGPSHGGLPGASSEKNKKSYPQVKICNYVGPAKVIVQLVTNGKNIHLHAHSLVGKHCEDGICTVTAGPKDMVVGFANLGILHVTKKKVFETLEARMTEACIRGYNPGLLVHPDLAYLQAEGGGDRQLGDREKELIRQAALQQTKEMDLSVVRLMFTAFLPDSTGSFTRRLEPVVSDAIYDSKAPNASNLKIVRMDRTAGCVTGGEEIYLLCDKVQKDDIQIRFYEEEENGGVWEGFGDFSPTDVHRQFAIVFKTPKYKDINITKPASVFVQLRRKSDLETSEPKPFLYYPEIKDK

Regarding “CCGATTAACATCAAAACACCCCCTGATGTTAATCGGGTCTTGATTCGCTTGACGCTGCTG”, the binding signal was 6.39 z-score in experiment [1]; 5.71 z-score in experiment [2]; 5.54 z-score in experiment [3]; 6.95 z-score in experiment [4]; 6.53 z-score in experiment [5]; 6.04 z-score in experiment [6].

Regarding “CCGATTAACATCAAGGGGGGACTTGATGTTAATCGGGTCTTGATTCGCTTGACGCTGCTG”, the binding signal in experiment [1] came out at 4.76 z-score; in experiment [2], 5.56 z-score; in experiment [3] it was 5.68 z-score; in experiment [4] it was 5.09 z-score; in experiment [5] it was 5.14 z-score; in experiment [6], 5.19 z-score.

As to “CCGATTAACATCAGGGGGAGGGATGATGTTAATCGGGTCTTGATTCGCTTGACGCTGCTG”, the binding signal was found to be 4.44 z-score in experiment [1]; 4.45 z-score in experiment [2]; 5.87 z-score in experiment [3]; 3.28 z-score in experiment [4]; 4.21 z-score in experiment [5]; 4.01 z-score in experiment [6].

As for “CCGATTAACATCAGAACATCCCCTGATGTTAATCGGGTCTTGATTCGCTTGACGCTGCTG”, the binding signal in experiment [1] was found to be 6.05 z-score; in experiment [2], 6.64 z-score; in experiment [3], 3.09 z-score; in experiment [4] it was 6.69 z-score; in experiment [5], 5.97 z-score; in experiment [6], 5.45 z-score.

On to “CCGATTAACATCACCAAACCCCCTGATGTTAATCGGGTCTTGATTCGCTTGACGCTGCTG”, for which the binding signal in experiment [1] was 6.25 z-score; in experiment [2] it was 4.31 z-score; in experiment [3] it was 2.03 z-score; in experiment [4], 5.55 z-score; in experiment [5], 4.31 z-score; in experiment [6] it was 6.3 z-score.

For the sequence “CCGATTAACATCAGGGGGTTATATGATGTTAATCGGGTCTTGATTCGCTTGACGCTGCTG”, the binding signal in experiment [1] was 6.77 z-score; in experiment [2] it was 5.64 z-score; in experiment [3], 3.18 z-score; in experiment [4], 6.58 z-score; in experiment [5] it was 6.3 z-score; in experiment [6], 5.59 z-score.

In the case of “CCGATTAACATCAGGAGTCCCCCTGATGTTAATCGGGTCTTGATTCGCTTGACGCTGCTG”, the binding signal in experiment [1] was determined as 8.32 z-score; in experiment [2], 6.17 z-score; in experiment [3] it was 4.42 z-score; in experiment [4], 8.71 z-score; in experiment [5], 6.95 z-score; in experiment [6], 5.55 z-score.

As to “CCGATTAACATCAGGGGGTTGCATGATGTTAATCGGGTCTTGATTCGCTTGACGCTGCTG”, the binding signal in experiment [1] came to 5.29 z-score; in experiment [2], 3.67 z-score; in experiment [3], 2.22 z-score; in experiment [4], 4.83 z-score; in experiment [5] it was 4.08 z-score; in experiment [6], 5.29 z-score.

As to “CCGATTAACATCAGGGAGTTTACTGATGTTAATCGGGTCTTGATTCGCTTGACGCTGCTG”, the binding signal in experiment [1] worked out at 3.14 z-score; in experiment [2] it was 4.14 z-score; in experiment [3] it was 1.37 z-score; in experiment [4] it was 5.53 z-score; in experiment [5] it was 5.6 z-score; in experiment [6], 4.19 z-score.

With “CCGATTAACATCAGGCATACCCCTGATGTTAATCGGGTCTTGATTCGCTTGACGCTGCTG”, the binding signal was found to be 1.96 z-score in experiment [1]; 1.5 z-score in experiment [2]; 1.89 z-score in experiment [3]; 1.3 z-score in experiment [4]; 3.12 z-score in experiment [5]; 1.59 z-score in experiment [6].

With “CCGATTAACATCAGGGCTCCCCATGATGTTAATCGGGTCTTGATTCGCTTGACGCTGCTG”, the binding signal in experiment [1] was 2.59 z-score; in experiment [2], 1.32 z-score; in experiment [3], 2.03 z-score; in experiment [4] it was 3.88 z-score; in experiment [5] it was 2.46 z-score; in experiment [6], 1.51 z-score.

With “CCGATTAACATCAAGGGAATTCCTGATGTTAATCGGGTCTTGATTCGCTTGACGCTGCTG”, the binding signal in experiment [1] stood at 7.9 z-score; in experiment [2], 8.71 z-score; in experiment [3], 3.76 z-score; in experiment [4], 7.95 z-score; in experiment [5] it was 8.11 z-score; in experiment [6], 5.3 z-score.
